One may read the inhibition as the change of the read-out against control, counted positive when it falls.

Each structure is given as a SMILES string. The whole screen tested about 330,000 compounds, of which about 7,300 (2.2%) were called active. For the sample, actives were picked, then their nearest neighbours and some compounds at random. Unmarked numbers belong to inactive results.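 Rule for the calls: active = inhibition of at least 40%; inactive = the rest.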

The nature of this assay: growth inhibitors of tim10-1 mutant yeast, primary screen, luminescence, uHTS (AID 463190).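 Note: mutant grown at 25 °C; 0% = DMSO wells with yeast and 100% = wells holding no yeast.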 Conditions: S. cerevisiae tim10-1 ts strain growth, BacTiter-Glo, 24 h; at 20 µM; hits give high values.
Regarding `O=C(Cn1c(NCCO)nc2ccccc21)c1ccc(Cl)cc1Cl`, the inhibition was 1.93%.
As for `O=C(Cn1nc(Cc2cccnc2)c2ccccc2c1=O)NCC1COc2ccccc2O1` (stereo not given), the inhibition is 14.3%.
For `O=C(CN1CCN(Cc2ccc(F)cc2Cl)C1=O)NCc1cccs1`, the inhibition is 12.6%.
Under `CC(C)OC(=O)c1sc2nc3c(cc2c1N)C(=O)CCC3` stands -8.03%.
As for `COc1cccc(CNc2nc(C(F)(F)F)nc3ccccc23)c1`, the figure is 39.2%; as for `CSc1ccc(S(=O)(=O)NCc2ccc(Cl)cc2)cc1`, 44.8% (active); as for `O=C(O)C(c1ccccc1)C1(O)CCCCC1` (stereo not given), 2.11%.
Regarding `Cc1cc(C)n2nc(CNS(=O)(=O)c3c(F)c(F)c(F)c(F)c3F)nc2n1`, the inhibition was 3.29%.
As for `Cc1[nH]c2ccccc2c1C(=O)COC(=O)c1c(-c2ccccc2)noc1C`, the inhibition is 52.3% (active).
`Cc1cccc(/C=N/NC(=O)CNc2cccc3ccccc23)n1`: the inhibition was 23.6%.
On to `CSc1ccc(S(=O)(=O)NC2CCCCC2)cc1`, for which the inhibition is 45.6% (active).
For the molecule `CCc1cccc(C)c1NS(=O)(=O)c1c(C)nc2sccn2c1=O`, the inhibition was 21.8%.
Regarding `CCC(=O)Nc1cccc(C2=NOC3(C2)C[C@@H](C(N)=O)N(C(=O)c2cc([N+](=O)[O-])cc([N+](=O)[O-])c2C)C3)c1` (stereo not given in full), the inhibition was 9.39%.
`Cc1ccccc1OCC(=O)NNC(=O)c1ccc(-n2cncn2)c([N+](=O)[O-])c1`: the inhibition is -11%.
With `COC(=O)C1CCN(C(=O)c2ccc3oc(Cc4ccc(Cl)cc4)nc3c2)CC1`, the inhibition was 14.5%.
As for `Cc1ccc(NCc2n[nH]c(=S)n2-c2ccccc2)cc1Cl`, the figure is 23%; as for `CC(C)C(=O)Nc1ccc2c3c(cccc13)CC2`, -15.9%; as for `Cc1ccccc1CC1(CO)CCCN(C(=O)c2cc(-c3ccccc3)no2)C1` (stereo not given), 42.6% (active).
Under `Cc1cc2c(=O)n(C)c(SCC(=O)c3cc4ccccc4o3)nc2s1` stands 29.9%.
With `c1ccc(-c2cn3c(n2)CCc2ccc4cccnc4c2-3)cc1`, the inhibition was 42% (active).
Under `COC(=O)c1ccc(COc2ccc(/C=C/C(=O)c3ccc(OC)c(CSCC(=O)O)c3)cc2OC)cc1` stands 29.5%; under `O=C(c1cnc(Cl)c(Cl)c1)N1CCN(S(=O)(=O)c2ccc(F)cc2)CC1`, 3.46%; under `N#Cc1ccc(CSc2nnc(-c3ccccn3)n2-c2ccc(Cl)cc2)cc1`, 40% (active).
In the case of `CC(NC(=O)CN(C)S(=O)(=O)c1ccc(F)cc1)C1CC2CCC1C2` (stereo not given), the inhibition was 25.6%.
As for `COc1c(C)c2c(c(O)c1C/C=C(\C)CCC(=O)O)C(=O)OC2`, the figure is 4.45%; as for `CCC1CCCCN1CCCNC(=O)c1cc2c(Cl)nc3ccccc3c2s1` (stereo not given), 32.7%; as for `CCN(CC)CCN(C(=O)c1cc(Cl)sc1Cl)c1nc2cc3c(cc2s1)OCO3`, 36.6%.
For `O=C(O)c1ccn(COc2ccc(Br)cc2)n1`, the inhibition was -4%.
Consider `COc1cc(/C=N/n2c(C)n[nH]c2=S)ccc1OCc1ccccc1`, for which the inhibition is 34.8%.
As for `CC(C)(C)c1cnnn1-c1ccc([N+](=O)[O-])cc1`, the figure is 12%; as for `CCOC(=O)c1ccc(N2C(=O)CC(N3CC(C)OC(C)C3)C2=O)cc1` (stereo not given), 29.9%; as for `Cc1cccc(-n2ncc(Cl)c(Cl)c2=O)c1`, -25.8%.
As for `COc1ccccc1CNC(=O)c1ccc(SC)cc1OC`, the figure is 41.4% (active).
For `CCOc1ccc(CCNC(=O)COC(=O)c2c(OC)cccc2OC)cc1OCC`, the inhibition is 8.9%.
Turning to `Cc1ccc(NC(=S)Nc2ncccc2C)c(C)c1`, the inhibition was 36.8%.
Take `COc1ccc2oc(C(=O)OCC(=O)N(CC(C)C)c3c(N)n(Cc4ccccc4)c(=O)[nH]c3=O)c(C)c2c1`: the inhibition was -2.22%.
Regarding `COc1ccc(NC(=S)N2N=CCC2c2ccccc2)cc1` (stereo not given), the inhibition is 40.3% (active).
With `C/C(CC(=O)Nc1cccc(F)c1)=N\NC(=O)C(=O)NC1CCCCC1`, the inhibition was 15.5%.
`NC(=O)C1CCN(C(=O)/C(=C/c2ccco2)NC(=O)c2ccccc2)CC1`: the inhibition was -8.85%.
Regarding `COc1ccc(/C=C(\C#N)C(=O)ONC2=NCCCCC2)cc1`, the inhibition was 48.2% (active).
On to `CCCC1CCC(=NNC(=S)NCCc2ccccc2)CC1` (stereo not given), for which the inhibition is -25.5%.
As for `CCOC(=O)C1Sc2[nH]c(=O)sc2C(c2ccc(Cl)cc2)C1C(=O)OCC` (stereo not given), the inhibition is 48.6% (active).
Regarding `Cc1cccc(C)c1NC(=O)CN(C)C(=O)CCC(=O)c1ccccc1`, the inhibition was 9.26%.
With `COC(=O)c1ccc(CNC(=O)c2ccc(S(=O)(=O)N3CCCCCC3)cc2)cc1`, the inhibition was 14.2%.
As for `COc1cc(C(=O)OCC(=O)NC(C)CCc2ccccc2)cc(OC)c1OC` (stereo not given), the inhibition is 13.5%.
Take `Cc1oc(CC(C)C)c(CN2CCCC2)c1C(=O)O`: the inhibition is 3.08%.
Consider `Cc1sc2nc(CC(N)=O)[nH]c(=O)c2c1-c1ccccc1`, for which the inhibition is 6.26%.
Turning to `N#CCc1ccc(OC(=O)c2cccnc2)cc1`, the inhibition was 19.6%.
`Cc1ccc(C(=O)OC2=CC(=O)CC(C)(C)C2)cc1`: the inhibition is 31%.
In the case of `Cc1cccc(/C(N)=N/OC(=O)c2ccccc2Cl)c1`, the inhibition was 59.7% (active).
In the case of `CC1=C(C(=O)OCc2ccccc2)C(c2ccco2)n2ncnc2N1` (stereo not given), the inhibition is 20.9%.
Consider `COC(=O)NC1(C(F)(F)F)NC(=O)N(C2CCCCC2)C1=O` (stereo not given), for which the inhibition was -0.477%.
As for `CCN(Cc1ccccc1)C(=O)CCS(=O)(=O)c1ccc2c(c1)oc(=O)n2C`, the figure is -13%; as for `CC(C)CC(=O)NC(=S)Nc1cc(C(=O)O)ccc1Cl`, -9%.
As for `Cc1ccc(NC(=O)COC(=O)CCc2nc3ccccc3n2-c2ccccc2)c(C)c1`, the figure is 10.3%.
Under `CN(C(=O)COc1nnc(-c2cccs2)c(-c2cccs2)n1)c1ccccc1` stands 46.6% (active); under `O=C(O)c1cccc2c1C(=O)N(C1CCCC1)C2`, 8.44%; under `CC(=O)Oc1ccc2c(=O)oc(-c3ccc([N+](=O)[O-])cc3)nc2c1`, 22.6%.
On to `CCOC(=O)c1csc(CCNC(=O)c2oc3c(Cl)cc(C)cc3c2C)n1`, for which the inhibition is 19.2%.
`CN(c1ccc(OCC(=O)O)cc1)S(=O)(=O)c1ccc2ccccc2c1`: the inhibition was 11.1%.

The values are drawn from PubChem BioAssay AID463190 (Sanford-Burnham Center for Chemical Genomics, 2010).
